Test results from PubChem BioAssay (NCATS).
“And” between values parts separate entries of the source, which are not always exact repeats. Equal values may be shown once. Inconclusive results are not listed. The source made the active and inactive calls. Unless noted, calls come from the whole dose curve; as a rule, active = well fitted inhibition curve with a large enough effect; inconclusive = small, poorly fitted or top-dose-only effect; inactive = flat fitted curve, though single readings scatter.

Tests used:
[1] = Drug repurposing screens with cells derived from glioblastoma tumor samples (AID 1345199); conditions: GBM patient neurospheres viability, ATP luminescence, 48 h; note: nearly all actives have a fitted effect of over 40% in size; note: potency is the fitted concentration of half-maximal effect; for activity, negative = cell killing: % is set by controls: 0 for no effect and ±100 for the full control effect
Procedure, shortened: (§1)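 Four patient lines of CD133+ GBM neurospheres were screened at several concentrations; hits were retested in those lines plus three slower-growing GBM lines, using 48-hour treatment and ATP-based viability.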

astro = control astrocytes; experiment: as above; conditions: viability, ATP luminescence, 48 h; series mostly up to 45.9 µM
Procedure, shortened: as §1

[2] = target: Nuclear receptor subfamily 1 group I member 2 (Rattus norvegicus) (UniProt Q9R1A7); experiment: qHTS assay for small molecule activators of the rat pregnane X receptor (rPXR) signaling pathway (AID 651751; call rule not given here; note: 0% is about no effect); conditions: rPXR reporter cells, luciferase (One-Glo), 24 h
Nuclear receptor subfamily 1 group I member 2 (Rattus norvegicus), sequence (Q9R1A7 whole entry, looked up): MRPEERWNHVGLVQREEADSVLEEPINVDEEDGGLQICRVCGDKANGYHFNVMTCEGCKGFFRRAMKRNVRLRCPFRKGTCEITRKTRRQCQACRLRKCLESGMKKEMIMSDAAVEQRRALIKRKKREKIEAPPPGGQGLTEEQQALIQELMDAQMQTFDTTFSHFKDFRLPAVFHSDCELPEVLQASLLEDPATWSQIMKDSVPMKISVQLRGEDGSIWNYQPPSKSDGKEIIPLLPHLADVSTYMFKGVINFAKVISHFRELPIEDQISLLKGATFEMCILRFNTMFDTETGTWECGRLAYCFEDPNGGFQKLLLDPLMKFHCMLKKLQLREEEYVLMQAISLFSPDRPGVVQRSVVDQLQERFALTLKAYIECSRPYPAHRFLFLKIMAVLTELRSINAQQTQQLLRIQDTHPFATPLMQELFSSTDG

[3] = qHTS assay for small molecule activators of the human pregnane X receptor (PXR) signaling pathway (AID 720659; call rule not given here; note: 0% is about no effect); conditions: DPX-2 HepG2 CYP3A4-luciferase, 24 h; series mostly up to 92.3 µM
[4] = at 45.9 µM (top of the series), tumour line B
[5] = at 45.9 µM (top of the series), tumour line D
[6] = at 46 µM (top of the series), tumour line A
[7] = at 46.1 µM (top of the series), tumour line C

CC1(C)S[C@@H]2[C@H](NC(=O)C3(N)CCCCC3)C(=O)N2[C@H]1C(=O)O
inactive: activity, negative = cell killing [1, 4] -3.31% | activity, negative = cell killing [1, 5] -4.88% | activity, negative = cell killing [1, 6] -7.56% | activity, negative = cell killing [1, 7] -20.1% | Potency (astro)

NC[C@@H]1O[C@H](O[C@H]2[C@@H](O)[C@H](O[C@@H]3[C@@H](O)[C@H](N)C[C@H](N)[C@H]3O[C@H]3O[C@H](CO)[C@@H](O)[C@H](O)[C@H]3N)O[C@@H]2CO)[C@H](N)[C@@H](O)[C@@H]1O
inactive: activity, negative = cell killing [1, 4] -4.51% | activity, negative = cell killing [1, 5] -15.7% | activity, negative = cell killing [1, 6] -10.6% | activity, negative = cell killing [1, 7] -32.1% | Potency (astro)

CC(=O)[O][Al][O]C(C)=O
inactive: activity, negative = cell killing [1, 4] -5.15% | activity, negative = cell killing [1, 5] -14.6% | activity, negative = cell killing [1, 6] -26.4% | activity, negative = cell killing [1, 7] -11.8% | Potency (astro)

[O]=[Bi][O][Bi]=[O]
inactive: activity, negative = cell killing [1, 4] -6.82% | activity, negative = cell killing [1, 5] -2.13% | activity, negative = cell killing [1, 6] 1.51% | activity, negative = cell killing [1, 7] 0.751% | Potency (astro)

C=CCOc1ccc(CC(=O)O)cc1Cl
inactive: activity, negative = cell killing [1, 4] 0.88% | activity, negative = cell killing [1, 5] 1.11% | activity, negative = cell killing [1, 6] -23% | activity, negative = cell killing [1, 7] 0.211% | Potency (astro)

CC1(O)CCC(C(C)(C)O)CC1 (stereo not drawn)
inactive: activity, negative = cell killing [1, 4] -1.19% | activity, negative = cell killing [1, 5] -26.4% | activity, negative = cell killing [1, 6] -16.9% | activity, negative = cell killing [1, 7] 9.01% | Potency (astro)

NC[C@@H]1CC[C@@H](N)[C@@H](O[C@H]2[C@H](O)[C@@H](O[C@H]3O[C@H](CO)[C@@H](O)[C@H](N)[C@H]3O)[C@H](N)C[C@@H]2N)O1
inactive: activity, negative = cell killing [1, 4] 0.351% | activity, negative = cell killing [1, 5] 3.76% | activity, negative = cell killing [1, 6] -27.2% | activity, negative = cell killing [1, 7] -13% | Potency (astro)

NCCCC[C@H](N)C(=O)O
inactive: activity, negative = cell killing [1, 4] -13.6% | activity, negative = cell killing [1, 5] 9.14% | activity, negative = cell killing [1, 6] -18.9% | activity, negative = cell killing [1, 7] 9.67% | Potency (astro)

O=C(O)CN(CC(=O)O)CC1=CC2C(=CC1=O)Oc1cc(O)c(CN(CC(=O)O)CC(=O)O)cc1C21OC(=O)c2ccccc21 (stereo not drawn)
inactive: activity, negative = cell killing [1, 4] -10.9% | activity, negative = cell killing [1, 5] -10.1% | activity, negative = cell killing [1, 6] -21.2% | activity, negative = cell killing [1, 7] -24.7% | Potency (astro)

CC[C@@H]1/C=C(\C)C[C@H](C)C[C@H](OC)[C@H]2O[C@@](O)(C(=O)C(=O)N3CCCC[C@H]3C(=O)O[C@H](/C(C)=C/[C@@H]3CC[C@@H](Cl)[C@H](OC)C3)[C@H](C)[C@@H](O)CC1=O)[C@H](C)C[C@@H]2OC
inactive: activity, negative = cell killing [1, 4] -7.85% | activity, negative = cell killing [1, 5] -16.3% | activity, negative = cell killing [1, 6] -14.1% | activity, negative = cell killing [1, 7] -18.5% | Potency (astro)

C[C@@H]1O[C@@H](OC[C@H]2O[C@@H](Oc3c(-c4ccc(OCCO)c(OCCO)c4)oc4cc(OCCO)cc(O)c4c3=O)[C@H](O)[C@@H](O)[C@@H]2O)[C@H](O)[C@H](O)[C@H]1O
inactive: activity, negative = cell killing [1, 4] -5.23% | activity, negative = cell killing [1, 5] -14.3% | activity, negative = cell killing [1, 6] -13.8% | activity, negative = cell killing [1, 7] -13.8% | Potency (astro)

NC(=O)OC[C@@H]1[C@H](NC(=O)/C(=N\OCC(=O)O)c2csc(N)n2)C(=O)N1S(=O)(=O)O
inactive: activity, negative = cell killing [1, 4] 5.57% | activity, negative = cell killing [1, 5] 5.27% | activity, negative = cell killing [1, 6] -4.61% | activity, negative = cell killing [1, 7] -1.35% | Potency (astro)

CC1(C)[C@@H]2CC[C@@]1(C)[C@H](OC(=O)CSC#N)C2
inactive: activity, negative = cell killing [1, 4] -7.75% | activity, negative = cell killing [1, 5] -12% | activity, negative = cell killing [1, 7] 23.1% | Potency (astro)
active: Potency ([1]; tumour line A) 35.5 µM

O=C1c2ccccc2CN2C(=O)c3ccccc3CN12
inactive: activity, negative = cell killing [1, 4] -20.4% | activity, negative = cell killing [1, 5] -5.7% | activity, negative = cell killing [1, 6] -23.1% | activity, negative = cell killing [1, 7] -20% | Potency (astro)

NC(=S)NS(=O)(=O)c1ccc(N)cc1
inactive: activity, negative = cell killing [1, 4] -6.04% | activity, negative = cell killing [1, 5] 0.448% | activity, negative = cell killing [1, 6] -23.8% | activity, negative = cell killing [1, 7] -8.76% | Potency (astro)

CCCc1ccc(C(=O)O)cc1
inactive: activity, negative = cell killing [1, 4] -12.5% | activity, negative = cell killing [1, 5] -19.9% | activity, negative = cell killing [1, 6] -22.4% | activity, negative = cell killing [1, 7] 3.37% | Potency (astro)

Nc1ncnc2c1ncn2[C@H]1CC[C@@H](CO)O1
inactive: activity, negative = cell killing [1, 4] -7.29% | activity, negative = cell killing [1, 5] -3.43% | activity, negative = cell killing [1, 6] -28.3% | activity, negative = cell killing [1, 7] -20.8% | Potency (astro) | max response [2] -2.84% and -0.199% | outcome [3]

CC1CCCCN1CCCOC(=O)c1ccccc1 (stereo not drawn)
inactive: activity, negative = cell killing [1, 4] -12.2% | activity, negative = cell killing [1, 5] -13.7% | activity, negative = cell killing [1, 7] -1.82% | Potency (astro)

Cc1ccc(S(=O)(=O)O)cc1C
inactive: activity, negative = cell killing [1, 4] -6.15% | activity, negative = cell killing [1, 5] 0.633% | activity, negative = cell killing [1, 6] -2.37% | activity, negative = cell killing [1, 7] -2.17% | Potency (astro) | max response [2] 0.795% | outcome [3]

CCCCCCCCCCCC(=O)OC[C@@H](O)C1OC[C@H](O)[C@H]1O (stereo partly drawn)
inactive: activity, negative = cell killing [1, 4] -6.52% | activity, negative = cell killing [1, 5] -10.2% | activity, negative = cell killing [1, 7] -22.6% | Potency (astro)

OCl
inactive: activity, negative = cell killing [1, 4] -3.7% | activity, negative = cell killing [1, 5] -8.71% | activity, negative = cell killing [1, 6] -24.4% | activity, negative = cell killing [1, 7] -3.94% | Potency (astro) | max response [2] -4.49% | outcome [3]

CC(C)[C@@H]1CC[C@@H](C)C[C@H]1O
inactive: activity, negative = cell killing [1, 4] -7.27% | activity, negative = cell killing [1, 5] 3.66% | activity, negative = cell killing [1, 6] -18.1% | activity, negative = cell killing [1, 7] -14.4% | Potency (astro) | max response [2] -1.32% | outcome [3]

OCc1ccccc1
inactive: activity, negative = cell killing [1, 4] -6.55% | activity, negative = cell killing [1, 5] 18% | activity, negative = cell killing [1, 6] -25.4% | activity, negative = cell killing [1, 7] 15.3% | Potency (astro) | max response [2] 22.6% | outcome [3]
